The full list was thinned out, with hits kept by preference.
mHTT-CaM PPI inh – mutant huntingtin-calmodulin interaction inhibitors – biochemical, AlphaScreen, primary screen. inhibition, % at 15 µM. AlphaScreen His-mHTT/GST-CaM binding, luminescence. 3.6% of 190,000 active
Pf apPOL block – Pf-apPOL inhibitors, biochemical, fluorescence | Plasmodium falciparum apicoplast DNA polymerase (apPOL) | Recombinant Pf-apPOL, molecular beacon fluorescence, 1.5 h | inhibition, % at 10 µM | 0.25% of 210,000 active | AID 1794808, 2022
Of the large screens only hits and unclear results are named; the others gave an inactive call; ! = a repeat was not active. Rule as the data show it: active = inhibition above about 50%; inactive = the rest.

CCCn1cc(C2=CCN(C(=O)Nc3ccc4c(c3)OCCO4)CC2)c2cccnc21	mHTT-CaM PPI inh 59
Cn1nc(-c2cccs2)cc1C(=O)NCc1ccc(F)cc1F	none
COc1ccc(-c2cc(C(F)(F)F)n3nc(-c4ccco4)cc3n2)cc1OC	none (no result: mHTT-CaM PPI inh)
Cc1ccc(C2Oc3ccccc3C3=C2C(c2cccs2)n2ncnc2N3)cc1 (stereo not drawn)	none
COc1ccc(S(=O)(=O)N=C2C=CC(=O)c3ccccc32)cc1	mHTT-CaM PPI inh 98
Cc1ccccc1Cc1c(C)nc2nc(SCC(=O)NCCN3CCOCC3)nn2c1C	none
CN(Cc1ccccc1)c1cc2c(c3c1ccn3C)C1CCC2C1 (stereo not drawn)	mHTT-CaM PPI inh 71
CC(c1ccccc1)C1CC(=O)N(c2ccc(I)cc2)C1=O (stereo not drawn)	none
CCCc1nnsc1C(=O)NCCC1CCCCN1S(=O)(=O)c1cccs1 (stereo not drawn)	none
Cc1ccc(C)c(N2CCN(C(=O)C3c4ccccc4CCN3C(=O)C3CC3)CC2)c1 (stereo not drawn)	mHTT-CaM PPI inh 57
N#Cc1cccc(C(=O)N2CCCn3nc(-c4ccc(Cl)cc4)cc3C2)c1	mHTT-CaM PPI inh 55
COc1ccc(CC(=O)Nc2ccc3ncnc(N4CCCCC4)c3c2)cc1Cl	mHTT-CaM PPI inh 55.4
COc1ccc(OCC2CN(C(=O)c3ccc(C)cc3)CCO2)cc1 (stereo not drawn)	none
CC1=NOC(=O)/C1=C/c1ccccc1OCc1cccc(Cl)c1	mHTT-CaM PPI inh 55
O[C@H]1C[C@H](c2ccc(Cl)cc2)N(Cc2cccs2)C[C@@H]1n1cc(-c2ccc(F)cc2)nn1	mHTT-CaM PPI inh 100
CCOc1ccc(Cl)cc1/C=C1\NC(=O)N(Cc2ccc(C)cc2)C1=O	none
N#CC1=C(N)Oc2n[nH]c(-c3ccc4c(c3)OCO4)c2C1c1ccc(O)cc1 (stereo not drawn)	none
c1csc(C2Nc3ccccc3-c3nc4ccccc4n32)c1 (stereo not drawn)	none
CSc1ccc(/C=C2\N=C(c3ccccc3C)OC2=O)cc1	none
Cc1cc(C)c(S(=O)(=O)N2CCC(CN3CCCC(C)C3)CC2)c(C)c1 (stereo not drawn)	none
COC(=O)[C@H]1CC=C[C@H]2CCN(Cc3ccc(Cl)c(Cl)c3)C(=O)[C@@H]12	mHTT-CaM PPI inh 68.5
Cc1cc2c(N3CCCC(C(=O)Nc4ccccc4C(F)(F)F)C3)nccc2s1 (stereo not drawn)	none
CNC(=O)N1CCc2c(c(-c3nc(C4CC4)no3)nn2C)C1	none
Cc1cc(C)cc(-n2c(C)nc3cc(C(=O)NCCCN4CCOCC4)ccc32)c1	none
CCc1ccccc1NC(=O)N1CCc2nc(-c3ccccc3)ncc2C1	none
COc1ccc(-c2[nH]nc3c2C2(C(C#N)=C(N)O3)c3ccccc3-c3ccccc32)cc1	mHTT-CaM PPI inh 79.0
O=C(NC(c1cccs1)c1cc([N+](=O)[O-])c2cccnc2c1O)C1CCCCC1 (stereo not drawn)	none
O=C1C(=CC=Cc2ccco2)Oc2cc(O)ccc21	mHTT-CaM PPI inh 57.7!, Pf apPOL block 51.2
Cc1ccc(C2=NC3(CCN(C)CC3)NC(c3ccccc3O)C2)cc1 (stereo not drawn)	none
CCC1Oc2ccc(Cl)cc2N(CC(=O)NCCc2ccc(OC)c(OC)c2)C1=O (stereo not drawn)	none
COc1cc(NC(=O)N2CCCC2c2cc(C)no2)cc(OC)c1 (stereo not drawn)	none
O=C(Nc1ccc(F)cc1)c1cnc(-c2ccc(F)cc2)nc1-c1ccncc1	Pf apPOL block 88
Cc1ccnc(N2CCCC(C(=O)NCCCN3CCCc4ccccc43)C2)n1 (stereo not drawn)	mHTT-CaM PPI inh 52.3
CCOc1ccc(NC(=O)c2c(NC(=O)CN3CCN(C)CC3)sc3c2CCC3)cc1	none
Cc1ccccc1CN1C(=O)C(=O)c2cc(Cl)ccc21	mHTT-CaM PPI inh 51
COc1cc(C2C(C#N)=C(N)Oc3c2[nH]c(=O)[nH]c3=O)cc(OC)c1OC (stereo not drawn)	Pf apPOL block 97
O=C(Nc1nnc(SCc2cn3ccccc3n2)s1)c1nc2ccccc2s1	none
O=C(c1nn2c(c1Cl)NC(c1ccc(Br)cc1)CC2C(F)(F)F)N1CCCC1 (stereo not drawn)	none
Cc1ccnc(N2CCC(C(=O)NCCN3CCN(c4cccc(C)c4C)CC3)CC2)n1	none
O=c1c2c3c(sc2nc2ccc(NCc4ccco4)nn12)CCCC3	mHTT-CaM PPI inh 79
COc1cc(CN2CCCCCC2)cc([N+](=O)[O-])c1O	none
Cc1ccnc(Nc2nc(-c3ccccc3)cs2)c1	none
O=C(NCCc1cccc(Cl)c1)C1CCCC1	none
N#Cc1c2c(c(NCCCN3CCOCC3)n3c1nc1ccccc13)CCC2	Pf apPOL block 67
CCOc1ccccc1N(C)C(=O)c1cc(S(=O)(=O)NCCc2ccccc2)ccc1F	none
Cc1nc(N2CCOCC2)c2c(C)c(C(=O)Nc3ccc(Br)cc3C)sc2n1	none
COc1ccc(-c2cccc([C@H]3[C@@H]4C=CCC[C@@]4(C)C(=O)N3Cc3ccccc3)c2)cc1	mHTT-CaM PPI inh 70
O=C(Nc1ccc(F)cc1)N1CCCC1c1nc(-c2cccc(F)c2)no1 (stereo not drawn)	none
CCOC(=O)CC[C@H]1CC[C@]2(CCCN(C(=O)c3ccno3)C2)O1	mHTT-CaM PPI inh 78
O=[N+]([O-])c1ccc(SC2N=C3CC=CC=C3S2)c([N+](=O)[O-])c1 (stereo not drawn)	none (no result: Pf apPOL block)
CCCc1nc2cccnc2n1C1CCN(C(=O)c2ccco2)C1 (stereo not drawn)	none
O=C(c1cc(-c2ccc3c(c2)OCO3)n[nH]1)N1CCCC(COCc2ccccc2)C1 (stereo not drawn)	none
CCOc1ccc(S(=O)(=O)N=C2C=C(Nc3ccccc3)C(=O)c3ccccc32)cc1	mHTT-CaM PPI inh 90
Cc1cccc(CN2CCCn3nc(C(=O)NCc4ccc(N(C)C)cc4)cc3C2=O)c1	mHTT-CaM PPI inh 54.9
COc1cc(C(=O)Oc2ccc3c(c2)OC(=Cc2sccc2C)C3=O)cc(OC)c1OC	none
O=C1c2ccccc2C(=O)N1CC(=O)n1nnc2ccccc21	none
CCOc1ccccc1C(=O)n1cc(Cl)cn1	Pf apPOL block 97.7!
Clc1cccc(OCCN2CCCCC2)c1	none
CCn1c(CC2CCN(C(=O)Nc3ccc(C)cc3)C2)nc2cccnc21 (stereo not drawn)	none
COc1ccc(-c2ccc(CN3C(CC(C)C)C(=O)N(Cc4cn(CCC5OCCCO5)nn4)CCS3(=O)=O)cc2)cc1OC (stereo not drawn)	none
FC(F)Oc1ccc(-c2cc3ccccn3c2)cc1	none
CC(C)C1N=C(c2ccc3c(c2)OCO3)CC(c2cc(Br)ccc2O)N1 (stereo not drawn)	none
COc1cccc(CNC(=O)c2cc3c(n2C)CCN(Cc2ccc(F)cc2)C3)c1OC	none
O=C(Nc1nnc(-c2ccno2)o1)c1ccc2c(c1)OCO2	mHTT-CaM PPI inh 96
OCC(O)C(O)C(O)C(O)C(SCc1ccccc1)SCc1ccccc1 (stereo not drawn)	none (no result: mHTT-CaM PPI inh)
COc1ccc(Br)cc1/C=C1\N=C(c2ccc(Cl)c([N+](=O)[O-])c2)OC1=O	none
O=C(Nc1ccc(Nc2ccccc2)cc1)c1ccc(Br)o1	mHTT-CaM PPI inh 61.0
CC(=O)c1ccc(-c2cccc([C@H]3[C@@H]4C=CCC[C@@]4(C)C(=O)N3Cc3ccccc3)c2)cc1	mHTT-CaM PPI inh 85
N=Nc1[nH]c(N)c2ccccc12	mHTT-CaM PPI inh 94.5
COc1cccc(C2CC(c3ccccc3Cl)n3nc(N)nc3N2)c1 (stereo not drawn)	none
CCN1c2cc(C)ccc2-n2cccc2C12CCN(C(=O)Nc1ccccc1Cl)CC2	none
COc1ccc(C2CCCN2C(=O)Cc2ccccc2Cl)cc1 (stereo not drawn)	none
Cc1ccc(-n2nc3c(c2NC(=O)c2ccc(C)c([N+](=O)[O-])c2)CSC3)c(C)c1	none
COc1ccccc1N1CCN(C(=O)c2ccc(Cl)cc2[N+](=O)[O-])CC1	none
Cn1cnc2c(-c3ccc(Br)cc3)csc2c1=O	none
COc1ccc(NC(=O)CSc2ncccn2)cc1	none
